PubChem BioAssay AID504652 (National Center for Advancing Translational Sciences (NCATS), 2011)
Hit rate of the full screen: of about 360,000 compounds, about 11,000 (3.1%) were called active. The full list was thinned out, with actives kept by preference. Unmarked numbers belong to inactive results. Cut-off read from the data, not from the text of the source: active = activity change below about -30%; inactive = the rest.
% is set by controls: 0 for no effect and ±100 for the full control effect.

The compounds below were run against D(1A) dopamine receptor (Homo sapiens) (UniProt P21728) (assay: Antagonist of Human D 1 Dopamine Receptor: qHTS). Settings: HEK293 TREx D1 cells, calcium flux, dopamine EC80; at 10 µM; stronger effect = lower value.
Chain of D(1A) dopamine receptor (Homo sapiens) (P21728 whole entry, looked up): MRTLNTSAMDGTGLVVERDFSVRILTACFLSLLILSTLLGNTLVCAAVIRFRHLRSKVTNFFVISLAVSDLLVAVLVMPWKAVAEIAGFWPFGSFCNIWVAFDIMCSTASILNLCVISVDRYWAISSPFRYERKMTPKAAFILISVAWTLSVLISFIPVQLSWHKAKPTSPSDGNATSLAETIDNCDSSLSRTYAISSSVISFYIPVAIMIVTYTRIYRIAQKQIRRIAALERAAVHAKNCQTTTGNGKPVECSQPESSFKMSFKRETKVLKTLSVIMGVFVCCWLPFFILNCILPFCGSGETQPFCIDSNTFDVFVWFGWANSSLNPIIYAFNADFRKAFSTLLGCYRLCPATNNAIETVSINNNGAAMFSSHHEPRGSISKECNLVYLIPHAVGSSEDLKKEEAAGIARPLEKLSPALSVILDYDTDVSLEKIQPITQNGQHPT
Method in brief: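 Kinetic fluorescence of a calcium dye serves as the read-out. D1-expressing Hek293 Trex cells, induced overnight at 30 C, are exposed to compound for 180 s before an EC80 dopamine addition, then read 180 s further.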
`Cc1ccsc1C1C(C#N)=C(N)OC2=C1C(=O)CC(C)C2` (stereo not drawn) gave an activity change, negative = inhibition of -22.6%.
`COc1ccc(C2Sc3ccccc3NC3=C2C(=O)c2ccccc23)c(OC)c1OC` (stereo not drawn) gave an activity change, negative = inhibition of -5.17%.
`CCOC(=O)Cn1c(=O)n(-c2ccccc2OC)c2nc(-c3cccc(F)c3)nc(C(N)=O)c21` showed an activity change, negative = inhibition of -25%.
In the case of `CCn1c(=O)cc(OCC(=O)Nc2cc(Cl)c(OC)cc2OC)c2ccccc21`, the activity change, negative = inhibition is reported as 1.43%.
For `Cc1cc(Cl)ccc1OCCCC(=O)Nc1cccc(-n2cnnn2)c1`, the activity change, negative = inhibition was -32.2% (active).
With `CSc1ccccc1C(=O)Nc1cccc(C(C)=O)c1` the activity change, negative = inhibition was -13.7%.
In the case of `CCOc1ccc(CNCCSc2nnnn2C)cc1`, the activity change, negative = inhibition is reported as -2.56%.
For `Cc1ccc(Cl)cc1NC(=O)CSc1nccn1C`, the activity change, negative = inhibition was -34.7% (active).
For `Cc1ccc(S(=O)(=O)NCc2nc3nc(C)cc(C)n3n2)cc1`, the activity change, negative = inhibition was -1.58%.
Work on `Cc1ccc2nc(COc3cccc(NC(=O)c4cccc(Cl)c4)c3)cc(=O)n2c1` yielded an activity change, negative = inhibition of 3.14%.
Compound `O=C(NCCCN1CCOCC1)c1ccccc1NS(=O)(=O)c1ccc(Br)cc1` has an activity change, negative = inhibition of -0.557%.
With `COc1ccc(C(=O)NCCNc2ccc([N+](=O)[O-])cn2)cc1` the activity change, negative = inhibition was -8.65%.
Compound `Cc1ccn2c(Nc3ccc4c(c3)OCCO4)c(-c3ccc(C)s3)nc2c1` has an activity change, negative = inhibition of -15.7%.
With `CCN(CC)c1nc(-c2ccccc2)cc(C(F)(F)F)c1C#N` the activity change, negative = inhibition was -72.6% (active).
`COc1cccc(NS(=O)(=O)c2ccc(-c3coc(C)n3)cc2)c1` gave an activity change, negative = inhibition of -22%.
With `COc1cc(C(=S)N2CCOCC2)cc(OC)c1OC(=O)c1cc([N+](=O)[O-])cc([N+](=O)[O-])c1` the activity change, negative = inhibition was -2.9%.
Work on `COc1ccc(-c2nc(CN3CCC(C(=O)NCCN(CC(C)C)CC(C)C)CC3)c(C)o2)cc1OC` yielded an activity change, negative = inhibition of -3.04%.
`CCOC(=O)N1CCN(C(=O)c2ccc(S(=O)(=O)Nc3cccc(C(F)(F)F)c3)cc2)CC1` was tested, and the activity change, negative = inhibition was -41.7% (active).
In the case of `O=C(O)CS/C(=C\c1ccc(F)cc1)c1nc2ccccc2s1`, the activity change, negative = inhibition is reported as -33.3% (active).
`CCNS(=O)(=O)c1cc(-c2nnc(Nc3cccc(C(F)(F)F)c3)c3ccccc23)ccc1C` was tested, and the activity change, negative = inhibition was -6.09%.
With `O=C(CN1C(=O)NC2(CCCC2)C1=O)OCCOc1ccc(F)cc1` the activity change, negative = inhibition was -6.87%.
In the case of `COc1cc(/C=C2\CCCc3c2nc2ccccc2c3C(=O)O)cc(Cl)c1O`, the activity change, negative = inhibition is reported as -14.9%.
`CCOc1cc(C)c(S(=O)(=O)NCc2ccccn2)cc1C` showed an activity change, negative = inhibition of -15%.
In the case of `CCn1cc2nc(SCc3ccccc3Cl)n(CCc3ccccc3)c(=O)c2n1`, the activity change, negative = inhibition is reported as 19.6%.
`O=C(CSc1ncn[nH]1)Nc1nsc(-c2ccccc2)n1` showed an activity change, negative = inhibition of 1.31%.
Work on `O=C(NCc1ccc(Cl)cc1)c1cc(=O)nc2sc(-c3ccccc3)nn12` yielded an activity change, negative = inhibition of 0.956%.
`Cc1ccc(NC(=O)NC(=O)c2ccccc2)cc1F` showed an activity change, negative = inhibition of -1.14%.
With `COc1cccc(-n2ccn(CC(=O)NCc3ccc(C)cc3)c(=O)c2=O)c1` the activity change, negative = inhibition was -17.3%.
In the case of `CCn1cc(C(=O)OCC(=O)Nc2cc(C)cc(C)c2)c(=O)c2ccc(C)nc21`, the activity change, negative = inhibition is reported as 7.91%.
`Cc1ccc(NC(=O)Cn2nnc3sc4c(c3c2=O)CCC(C)C4)cc1` (stereo not drawn) gave an activity change, negative = inhibition of -17.2%.
`CCc1ccc(Sc2cc(C(=O)NCCCOC(C)C)c3ccccc3n2)cc1` showed an activity change, negative = inhibition of 9.99%.
For `O=C(NCCCNc1ccc([N+](=O)[O-])cc1Cl)c1ccccc1F`, the activity change, negative = inhibition was -30.1% (active).
`Cc1ccc(N(CC(=O)NCc2ccc(Cl)cc2)S(=O)(=O)N(C)C)cc1` gave an activity change, negative = inhibition of 27%.
`Cc1nn2c(=O)cc(COC(=O)CNC(=O)c3ccc(F)cc3)nc2s1` showed an activity change, negative = inhibition of -1.13%.
In the case of `Cc1ccc(N(C(=O)Cc2cccs2)C(C(=O)NCC2CCCO2)c2ccncc2)cc1` (stereo not drawn), the activity change, negative = inhibition is reported as -0.595%.
`Cc1cccc(CSc2nnc(C)c(=O)n2N)c1` was tested, and the activity change, negative = inhibition was -16.8%.
`Cc1ccc(Cl)cc1NC(=S)N(CCN(C)C)Cc1cccs1` showed an activity change, negative = inhibition of -0.901%.
Work on `CCN1CCN(c2ncc3c(n2)CC(c2ccccc2O)CC3=O)CC1` (stereo not drawn) yielded an activity change, negative = inhibition of 0.271%.
`N/C(=N\OC(=O)Nc1ccccc1)c1ccno1` was tested, and the activity change, negative = inhibition was -30.9% (active).
Compound `COc1ccc(C(=O)OCC(=O)Nc2cccc(C(C)=O)c2)cc1OC` has an activity change, negative = inhibition of -4.31%.
With `CCCCCOC(=O)NCCOC(=O)Nc1ccc(C(=O)OCC)cc1` the activity change, negative = inhibition was -34.7% (active).
`Cc1ccc(OCCSc2nc3ccc(NC(=O)COc4ccc(C)cc4)cc3s2)cc1` showed an activity change, negative = inhibition of -5.49%.
With `COc1ccccc1NC(=O)CN1C(=O)c2ccccc2Sc2ccc(C(=O)N3CCCC3)cc21` the activity change, negative = inhibition was 9.27%.
`COC(=O)c1cc(NC(=O)c2sc3ccccc3c2Cl)cc(C(=O)OC)c1` showed an activity change, negative = inhibition of 5.62%.
With `CCC1SC2=NCCN2C1(O)c1ccc(Cl)cc1` (stereo not drawn) the activity change, negative = inhibition was -31.5% (active).
Compound `Cc1ccc(-c2cn3c(n2)sc2cc(C(=O)NCCCc4ccccc4)ccc23)cc1` has an activity change, negative = inhibition of 7%.
`COc1cc(NC(=O)c2cc(C3CC3)nc3c2c(C)nn3-c2ccccc2)cc(OC)c1` showed an activity change, negative = inhibition of 0.344%.
In the case of `Cc1ccc(CN2COc3cc(C)c4c(oc(=O)c5ccccc54)c3C2)cc1`, the activity change, negative = inhibition is reported as 3.2%.
For `CCOc1ccc(C(=O)c2cn(Cc3ccc(F)cc3)c3ccc(F)cc3c2=O)cc1`, the activity change, negative = inhibition was -1.13%.
`COc1cc(C(=S)N2CCOCC2)cc(OC)c1OC(=O)c1ccc([N+](=O)[O-])cc1[N+](=O)[O-]` showed an activity change, negative = inhibition of -16.4%.
With `O=C(Nc1nnc(C2CC2)s1)C1=NN(C2CCS(=O)(=O)C2)C(=O)CC1` (stereo not drawn) the activity change, negative = inhibition was -30.2% (active).
Work on `Cc1ccc(NC(=O)CNCc2ccccn2)cc1S(=O)(=O)N(C)C` yielded an activity change, negative = inhibition of -15%.
For `Cc1csc(NC(=O)C2=COCCO2)n1`, the activity change, negative = inhibition was -2.15%.
Compound `CCN1CCN(CC(=O)Nc2sc3c(c2C#N)CCC3)CC1` has an activity change, negative = inhibition of -11.5%.
`COc1cccc(CNC(=O)c2ccc3c(c2)N(Cc2ccc(C(F)(F)F)cc2)C(=O)c2ccccc2S3)c1OC` showed an activity change, negative = inhibition of -2.43%.
With `COc1ccc(NC(=O)c2cc3cc(C)ccc3n2C)cc1` the activity change, negative = inhibition was 7.2%.
With `N#C/C(=C\c1ccccc1F)c1nc2ccccc2c(=O)[nH]1` the activity change, negative = inhibition was -3.28%.
In the case of `O=C(O)[C@@H]1CCCN1c1ncnc2sc3c(c12)CCC3`, the activity change, negative = inhibition is reported as -59.2% (active).
